Compound activity: PubChem BioAssay, several laboratories
Shown are actives, neighbours in structure and some others; about 0.92% of the full set was active somewhere.
RecA splice inh = blocks M. tuberculosis RecA intein splicing; P9WHJ3; cell-free RecA intein splicing, fluorescence; inhibition, % (concentration not given with the values); 290,000 compounds, 0.75% hits; AID 2221; in the data active means inhibition above about 30%;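 further: 0% = vehicle wells and 100% = reference inhibitor control wells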
Mtb hypoxia inh = Mtb hypoxia fluorescent reporter inhibition | 300,000 compounds, 0.1% hits | M. tuberculosis hypoxia-regulated fluorescent reporter, fluorescence | fluorescence inhibition, % (no concentration beside the values); in the data active means fluorescence inhibition mostly above about 23%, no sharp cut-off; inactive means mostly below about 17%
FadD28 binding = inhibitors of Mycobacterium tuberculosis FadD28 bisubstrate binding; 360,000 compounds, 0.22% hits; inhibition, % at 12.5 µM; FadD28 bisubstrate probe binding, fluorescence polarization; in the data active means inhibition above about 8.5%, passing the limit was not always enough
Mtb UGM inh = inhibitors of M. tuberculosis UDP-galactopyranose mutase; P9WIQ1; purified UGM, fluorescence polarization probe displacement; inhibition, % at 10 µM; 320,000 compounds, 0.06% hits; in the data active means inhibition above about 10%, passing the limit was not always enough
Target sequence (P9WIQ1 whole entry, looked up): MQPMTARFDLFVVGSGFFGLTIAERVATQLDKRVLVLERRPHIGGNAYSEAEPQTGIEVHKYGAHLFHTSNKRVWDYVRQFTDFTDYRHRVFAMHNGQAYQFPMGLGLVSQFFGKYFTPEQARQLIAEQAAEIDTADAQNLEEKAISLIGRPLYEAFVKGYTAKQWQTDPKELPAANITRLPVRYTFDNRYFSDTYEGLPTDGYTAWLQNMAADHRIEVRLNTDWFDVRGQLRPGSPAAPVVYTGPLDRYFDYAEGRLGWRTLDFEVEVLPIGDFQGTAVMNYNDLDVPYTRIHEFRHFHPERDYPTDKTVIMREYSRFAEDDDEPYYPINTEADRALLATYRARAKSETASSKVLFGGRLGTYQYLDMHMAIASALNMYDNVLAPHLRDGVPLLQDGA
Rv3671c protease = Rv3671c (M. tuberculosis) protease inhibition; P9WHR9; inhibition, % at 5.96 µM; 320,000 compounds, 0.048% hits; AID 2606; in the data active means inhibition above about 38%;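 further: extracellular domain of Rv3671c used as enzyme; 0% = enzyme with DMSO and 100% = no enzyme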
GFP chromo cs = counter-screen GFP chromophore formation inhibition; EC50, µM; cell-free GFP chromophore formation, fluorescence; AID 434968; 2,100 compounds, 83% hits; shares compounds with RecA splice inh; call rule not given here
Starred values were filed as active, the others as inactive; / = no result shown.

SMILES	RecA splice inh	Mtb hypoxia inh	FadD28 binding	Mtb UGM inh	Rv3671c protease	GFP chromo cs
COc1ccc(N2C(=O)CC(N(CCc3ccccc3)C(=O)/C=C/C(=O)O)C2=O)cc1 (stereo not given)	1	6	-4	2	6	>38
Cc1[nH][nH]c(=O)c1C(c1cc2c(cc1Br)OCO2)c1c(C)[nH][nH]c1=O	95*	-2	-2	0	-9	0.72*
Nc1cc(N)c(OCC(F)(F)F)cc1OCC(F)(F)F	92*	16	3	-3	-56	7.6*
Cc1ccc(C)c(S(=O)(=O)Nc2ccc(O)c3ccccc23)c1	95*	16	0	1	-13	0.23*
O=C(NC1(O)C(=O)c2ccccc2C1=O)c1ccc(C(F)(F)F)cc1	7	-2	-3	1	-134	/
Cc1nnc(Sc2cc(NCCCO)c([N+](=O)[O-])c3nonc23)s1	91*	-5	-2	/	/	5.1*
Cc1ccc(-c2[nH]nc3c2C(c2ccc(OC(=O)N4CCOCC4)cc2)C(C#N)=C(N)O3)cc1 (stereo not given)	82*	11	0	-1	-19	11*
CC(C)Nc1nc(Cl)nc(N(C#N)CN2C(=O)c3ccccc3C2=O)n1	2	10	-1	0	-2	/
COc1cc(C=NOCC(=O)NC2CCCCC2)ccc1OCc1ccccc1	/	0	/	/	/	/
Cc1nn(-c2ccccc2)c(Cl)c1/C=C1\SC(=S)N(CCCCCC(=O)O)C1=O	37*	6	0	2	-21	28*
COc1ccc(C2CC(=O)C=C(c3ccc(C(F)(F)F)c(C(F)(F)F)c3)C2)cc1OC (stereo not given)	/	1	/	/	/	/
O=[N+]([O-])C(/C=C(/Cl)[N+](=O)[O-])=C(N1CCCCC1)N1CCCCC1	49*	13	0	-4	5	20*
CC(=O)Nc1ccc(OC(=O)c2ccco2)cc1	33*	3	-1	0	9	>38
O=C1C(Br)=Cc2cccc3cccc1c23	70*	/	-1	-1	1	36*
COc1ccc(C(=O)Nc2ccc(O)c3ccccc23)cc1OC	98*	3	0	-1	-4	15*
Cc1cnc(C(=O)OCC(=O)Nc2cccc(C)c2C)cn1	/	-2	-1	2	-3	/
O=C1CCN(S(=O)(=O)c2ccc(Cl)cc2)N1	/	9	-3	-1	8	/
S=C(Nc1ccc(Cl)cc1)N1CCN(C2CCCCC2)CC1	4	9	-2	1	5	/
O=C1/C(=C/Nc2ccc3c(c2)OCO3)CCc2ccccc21	49*	7	-1	-1	-5	3.2*
COc1cccc(N(C(=O)c2snc(C(N)=O)c2N)C(C(=O)NCC2CCCO2)c2cccs2)c1 (stereo not given)	0	0	0	-3	2	/
O=c1oc(-c2ccccc2)cc2ccccc12	/	/	-1	/	/	/
CCOC(=O)C1=C(C)N=c2s/c(=C\c3ccc(O)c([N+](=O)[O-])c3)c(=O)n2C1c1ccccc1OC (stereo not given)	-2	/	2	-2	17	/
O=[N+]([O-])c1c(Nc2ccccc2)ccc2nonc12	1	4	-3	0	-6	/
O=C(c1ccc2c(c1)OCO2)[C@@H]1[C@@H]2C(=O)N(C3CCCCC3)C(=O)[C@@H]2C2c3ccccc3C=CN21 (stereo not given in full)	4	-9	-1	/	/	/
CC(C)(C)NC(=O)C(c1cccs1)N(CC1CCCO1)C(=O)c1ccc(-c2ccccc2)[nH]1 (stereo not given)	33*	8	-5	3	-6	>38
SMILES	RecA splice inh	Mtb hypoxia inh	FadD28 binding	Mtb UGM inh	Rv3671c protease	GFP chromo cs
COc1nc(N/N=C/c2ccc(-c3ccccc3[N+](=O)[O-])o2)nc(N2CCOCC2)n1	61*	/	-1	5	-40	35*
COc1cc(/C=C(\C#N)c2nc3ccccc3o2)ccc1O	34*	14	5	-29	1	17*
OCC1OC(OCC2OC(OCC3OC(O[C@]4(CO)OC(CO)C(O)C4O)C(O)C(O)C3O)C(O)C(O)C2O)C(O)C(O)C1O (stereo not given in full)	/	2	/	/	/	/
Cc1nc(COC(=O)c2ccc(CO)cc2)cs1	/	-5	-2	1	-3	/
CC1CN(C(C)CO)C(=O)c2cc(NC(=O)C3CC3)ccc2OC1CN(C)C(=O)Nc1ccccc1 (stereo not given)	/	-1	/	/	/	/
CS(=O)(=O)c1ccc(C(=O)OCC(=O)NC23CC4CC(CC(C4)C2)C3)cc1[N+](=O)[O-]	32*	10	-2	2	-79	>38
CN1CCN(Cc2cc(=O)oc3ccc(Cl)cc23)CC1	48*	12	-1	-1	-4	>38
Cc1ccc(-c2[nH]nc3c2C(c2cccnc2)C(C#N)=C(N)O3)cc1 (stereo not given)	69*	-3	-5	1	-4	13*
Cc1nc(NC(=O)c2ccc(Cl)cc2)nc2cc3c(cc12)OCO3	-2	8	0	2	-8	/
